Structures can show the parent of a compound that is named as a salt.

In the assay the test system is Danio rerio larvae (5 dpf). Put plainly: habituation (activity change first vs second 5 min of 1-s interval sound, period 17) minus DMSO control (percentage points); higher = larger habituation measure than DMSO larvae. To be noted: 10 µM; exposure time: 3 h pre-incubation + 3 h imaging. The method, then:
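Wild-type 5 dpf zebrafish larvae (n=48 per drug, 96-well plates, 28.5 °C) were exposed to Tocris FDA-approved library compounds at 10 µM (0.1% DMSO) for 3 h before and 3 h during imaging. Images were taken every 6 s during visual (moving coloured lines) and acoustic stimuli, and larvae were tracked with the DeepLabCut-based Z-LaP Tracker. Each behavioural measure is the treated-group mean minus the DMSO vehicle control mean (n=844), in percentage points. This mapping covers compounds with 4-character plate codes.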
On to `COc1cc2nc(N3CCN(C(=O)C4COc5ccccc5O4)CC3)nc(N)c2cc1OC` (stereo not given) [Doxazosin mesylate], for which the habituation was 0.55. With `COc1ccc(-c2ccc3cc(C(=O)O)ccc3c2)cc1C12CC3CC(CC(C3)C1)C2` [Adapalene] the figure was 1.1. Take `Cc1cn([C@H]2C=C[C@@H](CO)O2)c(=O)[nH]c1=O` [Stavudine]: the habituation was -0.444. Turning to `Cc1c(-c2ccc(O)cc2)n(Cc2ccc(OCCN3CCCCCC3)cc2)c2ccc(O)cc12` [Bazedoxifene acetate], the habituation was 0.95. With `CC(C)C(=O)OCC(=O)[C@@]12O[C@H](C3CCCCC3)O[C@@H]1C[C@H]1[C@@H]3CCC4=CC(=O)C=C[C@]4(C)[C@H]3[C@@H](O)C[C@@]12C` [Ciclesonide] the figure was 0.71; with `CN1CC2c3ccccc3Oc3ccc(Cl)cc3C2C1` (stereo not given) [Asenapine maleate], -12.6.

For `NC(=O)c1ncn([C@@H]2O[C@H](CO)[C@@H](O)[C@H]2O)n1` [Ribavirin], the habituation was 0.859. With `CC(C)Nc1cccnc1N1CCN(C(=O)c2cc3cc(NS(C)(=O)=O)ccc3[nH]2)CC1` [Delavirdine mesylate] the figure was -5.18. With `Cc1nc(Nc2ncc(C(=O)Nc3c(C)cccc3Cl)s2)cc(N2CCN(CCO)CC2)n1` [Dasatinib] the figure was -0.804. As to `CC(C)(C(=O)c1cccnc1)c1cccnc1` [Metyrapone], the habituation is 0.481.

In the case of `O=C(O)CCCc1ccccc1` [Sodium 4-Phenylbutyrate], the habituation was -2.16. As to `CC(C)c1ccc2oc3nc(N)c(C(=O)O)cc3c(=O)c2c1` [Amlexanox], the habituation was -2.56. For the compound `CC1CNc2c(cccc2S(=O)(=O)N[C@@H](CCCNC(=N)N)C(=O)N2CC[C@@H](C)C[C@@H]2C(=O)O)C1` (stereo not given in full) [Argatroban], the habituation is -0.107. With `OC(CNCC(O)C1CCc2cc(F)ccc2O1)C1CCc2cc(F)ccc2O1` (stereo not given) [Nebivolol hydrochloride] the figure was -10.1; with `CC(c1cc2ccccc2s1)N(O)C(N)=O` (stereo not given) [Zileuton], 7.74.

For the compound `COc1cc2nc(N3CCN(C(=O)c4ccco4)CC3)nc(N)c2cc1OC` [Prazosin hydrochloride], the habituation worked out at 0.443.

As to `CC[C@H](C)C(=O)O[C@H]1C[C@@H](C)C=C2C=C[C@H](C)[C@H](CC[C@@H]3C[C@@H](O)CC(=O)O3)[C@H]21` [Lovastatin], the habituation is -2.11. Regarding `CC(=O)Oc1ccccc1C(=O)O` [Aspirin], the habituation was -4.51. With `Cc1nnc(C(C)C)n1C1C[C@H]2CC[C@@H](C1)N2CC[C@H](NC(=O)C1CCC(F)(F)CC1)c1ccccc1` (stereo in doubt) [Maraviroc] the figure was 3.31; with `CCCCCOC(=O)Nc1nc(=O)n([C@@H]2O[C@H](C)[C@@H](O)[C@H]2O)cc1F` [Capecitabine], -3.27.

For `Nc1nc(NC2CC2)c2ncn([C@H]3C=C[C@@H](CO)C3)c2n1` [Abacavir hemisulfate], the habituation amounted to 3.13. On to `C[C@H]1C[C@@H]2[C@H]([C@@H](O)C[C@@]3(C)[C@H]2CC[C@]3(O)C(=O)CO)[C@@]2(C)C=CC(=O)C=C12` [Methylprednisolone], for which the habituation is 0.909. With `CCc1c2c(nc3ccc(OC(=O)N4CCC(N5CCCCC5)CC4)cc13)-c1cc3c(c(=O)n1C2)COC(=O)[C@]3(O)CC` the figure was 9.09; with `Nc1nc(F)nc2c1ncn2[C@@H]1O[C@H](CO)[C@@H](O)[C@@H]1O` [Fludarabine], -0.666; with `CCCCNc1cc(C(=O)O)cc(S(N)(=O)=O)c1Oc1ccccc1` [Bumetanide], -0.555. With `Cc1ccc(O)c([C@H](CCN(C(C)C)C(C)C)c2ccccc2)c1` [Tolterodine L-tartrate] the figure was -5.86; with `O=C(c1ccc(OCCN2CCCCC2)cc1)c1c(-c2ccc(O)cc2)sc2cc(O)ccc12` [Raloxifene hydrochloride], -3.07; with `CC1=Nc2ccc(Cl)cc2S(=O)(=O)N1` [Diazoxide], 8.87.

Turning to `COC(c1ccccc1)(c1ccccc1)[C@H](Oc1nc(C)cc(C)n1)C(=O)O` [Ambrisentan], the habituation was found to be 4.59. As to `COc1c(C)c2c(c(O)c1C/C=C(\C)CCC(=O)O)C(=O)OC2` [Mycophenolic acid], the habituation was determined as 1.82. With `Brc1c(NC2=NCCN2)ccc2nccnc12` the figure was -6.57.

On to `CC(=O)S[C@@H]1CC2=CC(=O)CC[C@]2(C)[C@H]2CC[C@@]3(C)[C@@H](CC[C@@]34CCC(=O)O4)[C@H]12` [Spironolactone], for which the habituation worked out at 2.5. With `CCC(=O)O[C@]1(C(=O)SCF)[C@H](C)C[C@H]2[C@@H]3C[C@H](F)C4=CC(=O)C=C[C@]4(C)[C@@]3(F)[C@@H](O)C[C@@]21C` [Fluticasone propionate] the figure was 2.72. With `CCOc1nc2cccc(C(=O)O)c2n1Cc1ccc(-c2ccccc2-c2noc(=O)[nH]2)cc1` [Azilsartan] the figure was 8.15. As to `OCCOCCN1CCN(C2=Nc3ccccc3Sc3ccccc32)CC1` [Quetiapine hemifumarate], the habituation was -4.22.

`NC(=O)N1c2ccccc2C=Cc2ccccc21` [Carbamazepine]: the habituation was 2.97. For the compound `CN(C)CCC[C@@]1(c2ccc(F)cc2)OCc2cc(C#N)ccc21` [Escitalopram oxalate], the habituation was -6.32. With `COc1cc(Nc2c(C#N)cnc3cc(OCCCN4CCN(C)CC4)c(OC)cc23)c(Cl)cc1Cl` [Bosutinib] the figure was 1.4. For `CCCc1nc(C(C)(C)O)c(C(=O)O)n1Cc1ccc(-c2ccccc2-c2nnn[nH]2)cc1` [Olmesartan], the habituation amounted to 2.6.

For `Cc1cc(C2CCCCC2)n(O)c(=O)c1` [Ciclopirox], the habituation is -2.51.

Source of the values: the supplement of paper PMC9950053.
